Drawing on ChEMBL document CHEMBL3988442, “University of Dundee, Small-Polar-MMV Screening Library” (2021), this text covers Percent Effect for eight molecules.

For some of these results: Entries with a potency or affinity are not part of this list.

What all share (set-up): scale not given: direction of the effect not stated beside the values
For experiment [1], the target named is Protein translocase subunit SecA (Escherichia coli (strain K12)) (UniProt P10408). Description: Assay to Identify E. coli SecA ATPase Inhibitors. Format: functional. The settings on record: 30 µM.
Sequence of Protein translocase subunit SecA (Escherichia coli (strain K12)) (P10408 whole entry): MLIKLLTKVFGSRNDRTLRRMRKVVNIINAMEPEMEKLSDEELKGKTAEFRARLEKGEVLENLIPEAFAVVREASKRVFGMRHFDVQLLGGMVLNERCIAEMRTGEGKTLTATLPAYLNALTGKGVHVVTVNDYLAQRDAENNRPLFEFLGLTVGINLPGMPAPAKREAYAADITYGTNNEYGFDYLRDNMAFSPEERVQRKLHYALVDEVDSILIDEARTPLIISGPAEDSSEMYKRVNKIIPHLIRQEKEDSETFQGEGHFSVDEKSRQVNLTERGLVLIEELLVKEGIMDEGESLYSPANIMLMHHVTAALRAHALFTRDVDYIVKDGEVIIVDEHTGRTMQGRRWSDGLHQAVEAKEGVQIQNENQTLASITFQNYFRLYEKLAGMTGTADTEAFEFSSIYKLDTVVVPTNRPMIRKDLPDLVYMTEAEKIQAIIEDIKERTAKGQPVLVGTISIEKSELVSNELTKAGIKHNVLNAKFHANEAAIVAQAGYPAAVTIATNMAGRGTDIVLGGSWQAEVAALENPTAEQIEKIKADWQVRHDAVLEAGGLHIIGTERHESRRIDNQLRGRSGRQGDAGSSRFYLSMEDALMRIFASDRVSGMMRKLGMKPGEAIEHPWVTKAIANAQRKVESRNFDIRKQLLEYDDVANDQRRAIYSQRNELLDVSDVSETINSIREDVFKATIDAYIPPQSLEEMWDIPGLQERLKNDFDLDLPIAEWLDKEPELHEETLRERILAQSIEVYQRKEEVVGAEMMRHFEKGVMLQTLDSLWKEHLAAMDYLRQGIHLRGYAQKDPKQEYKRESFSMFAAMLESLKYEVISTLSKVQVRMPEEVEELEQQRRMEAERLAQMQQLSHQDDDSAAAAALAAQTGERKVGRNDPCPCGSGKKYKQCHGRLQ
Experiment [2] addresses T1, Ubiquitin-activating enzyme e1, putative (Leishmania donovani (strain BPK282A1)) (UniProt E9BSI1).
T1 sequence (whole entry): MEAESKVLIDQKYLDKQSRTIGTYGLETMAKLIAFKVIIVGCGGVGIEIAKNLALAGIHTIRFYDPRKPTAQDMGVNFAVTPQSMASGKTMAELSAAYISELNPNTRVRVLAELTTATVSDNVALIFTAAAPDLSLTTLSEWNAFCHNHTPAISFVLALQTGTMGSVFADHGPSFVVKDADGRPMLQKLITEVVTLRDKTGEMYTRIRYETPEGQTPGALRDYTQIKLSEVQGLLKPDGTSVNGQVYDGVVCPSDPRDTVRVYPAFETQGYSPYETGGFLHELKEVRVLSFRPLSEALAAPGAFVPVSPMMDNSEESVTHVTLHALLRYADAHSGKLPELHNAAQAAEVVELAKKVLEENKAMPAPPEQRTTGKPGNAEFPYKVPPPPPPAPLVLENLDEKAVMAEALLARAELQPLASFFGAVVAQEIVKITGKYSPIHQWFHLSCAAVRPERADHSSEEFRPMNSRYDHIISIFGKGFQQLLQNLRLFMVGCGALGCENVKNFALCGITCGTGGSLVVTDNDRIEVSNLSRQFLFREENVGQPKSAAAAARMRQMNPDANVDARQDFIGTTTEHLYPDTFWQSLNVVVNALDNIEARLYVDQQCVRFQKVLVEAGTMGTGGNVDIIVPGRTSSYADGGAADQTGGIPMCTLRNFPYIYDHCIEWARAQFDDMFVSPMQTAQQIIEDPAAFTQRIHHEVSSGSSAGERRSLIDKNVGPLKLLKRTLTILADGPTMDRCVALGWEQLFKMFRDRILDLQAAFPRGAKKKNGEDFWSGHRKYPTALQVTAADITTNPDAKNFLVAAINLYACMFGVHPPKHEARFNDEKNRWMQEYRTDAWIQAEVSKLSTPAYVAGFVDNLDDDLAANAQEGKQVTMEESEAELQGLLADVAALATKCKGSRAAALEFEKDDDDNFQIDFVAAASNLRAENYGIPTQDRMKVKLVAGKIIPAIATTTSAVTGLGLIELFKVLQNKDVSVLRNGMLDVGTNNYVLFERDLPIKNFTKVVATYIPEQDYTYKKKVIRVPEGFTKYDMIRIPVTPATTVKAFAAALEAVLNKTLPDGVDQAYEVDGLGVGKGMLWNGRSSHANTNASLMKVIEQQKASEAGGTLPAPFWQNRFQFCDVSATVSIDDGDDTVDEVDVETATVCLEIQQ
Description: Leishmania donovani Ubiquitin Activating Enzyme (LdE1). The class given is functional. Particulars: 30 µM.

Experiment [3] addresses AMP-activated protein kinase, AMPK (Homo sapiens) (UniProt P54646+O43741+P54619+Q9UGJ0+Q9Y478+Q13131+Q9UGI9). Nature of the experiment: AMP-dependent Kinase enzyme assay. An in vitro enzyme assay that detects ADP turnover that is directly proportional to AMPK activity. This uses naive AMPK that is activated during the assay with MK-8722. Format: functional. The settings on record: 30 µM.

The target of experiment [4] is Sialic acid-binding Ig-like lectin 9 (Homo sapiens) (UniProt Q9Y336). Nature of the experiment: Hs-Siglec9 ALPHAscreen SOP 20170721. Particulars: 10 µM.
Sequence of Sialic acid-binding Ig-like lectin 9 (Homo sapiens) (Q9Y336 whole entry): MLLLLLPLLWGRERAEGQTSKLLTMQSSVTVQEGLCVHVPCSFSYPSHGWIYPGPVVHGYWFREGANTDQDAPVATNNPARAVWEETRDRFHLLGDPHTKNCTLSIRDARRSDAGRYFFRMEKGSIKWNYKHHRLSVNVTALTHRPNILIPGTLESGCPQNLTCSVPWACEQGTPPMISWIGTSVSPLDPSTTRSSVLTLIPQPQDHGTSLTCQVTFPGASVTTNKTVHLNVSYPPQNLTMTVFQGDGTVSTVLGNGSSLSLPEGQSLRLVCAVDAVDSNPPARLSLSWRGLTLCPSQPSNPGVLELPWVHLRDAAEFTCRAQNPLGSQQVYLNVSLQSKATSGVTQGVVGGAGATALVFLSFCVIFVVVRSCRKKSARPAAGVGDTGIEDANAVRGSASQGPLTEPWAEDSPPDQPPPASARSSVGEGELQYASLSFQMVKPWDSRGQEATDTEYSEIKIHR
Experiment [5] relates to Trypanosoma cruzi. Description: Trypanosoma cruzi phosphomannomutase and mannose-1-phosphate guanylyltransferase assay. Format: functional. Particulars: 10 µM.
The target in experiment [6] is T2, Arginase-2, mitochondrial (Homo sapiens) (UniProt P78540).
T2 sequence (whole entry): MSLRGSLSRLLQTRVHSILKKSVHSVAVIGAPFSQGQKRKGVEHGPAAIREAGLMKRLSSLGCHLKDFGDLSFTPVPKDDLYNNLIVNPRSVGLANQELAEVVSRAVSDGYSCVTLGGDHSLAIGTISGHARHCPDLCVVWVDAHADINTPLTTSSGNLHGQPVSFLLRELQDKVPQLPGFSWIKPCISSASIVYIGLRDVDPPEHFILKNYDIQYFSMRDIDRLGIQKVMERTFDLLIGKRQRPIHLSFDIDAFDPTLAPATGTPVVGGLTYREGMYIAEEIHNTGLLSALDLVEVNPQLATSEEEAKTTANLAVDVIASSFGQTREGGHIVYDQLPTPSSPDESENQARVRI
Nature of the experiment: in vitro enzyme assay to detect the production of urea directly proportional to the activity of Arginase II. Note: in the data most compounds retested in dose-response had high values. Particulars: 33.3 µM. Format: functional.

Experiment [7] concerns the target T3, Proteasome subunit beta (Trypanosoma cruzi) (UniProt O96673).
T3 sequence (whole entry): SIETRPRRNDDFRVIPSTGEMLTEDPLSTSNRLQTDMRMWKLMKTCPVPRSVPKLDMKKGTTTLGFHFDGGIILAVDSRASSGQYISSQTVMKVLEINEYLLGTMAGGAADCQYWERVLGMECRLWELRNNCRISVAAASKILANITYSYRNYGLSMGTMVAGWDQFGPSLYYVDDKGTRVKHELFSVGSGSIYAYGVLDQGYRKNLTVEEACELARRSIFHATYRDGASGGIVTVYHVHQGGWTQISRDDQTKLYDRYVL
Description: Trypanosoma cruzi proteasome chymotrypsin-like activity (TcProtChymo) assay. Note: in the data most compounds retested in dose-response had high values. The settings on record: 9.37 µM. Format: functional.

The species entered for experiment [8] is Homo sapiens. Description: To identify inhibition of the IFN signalling (Jak-Stat) pathway via expression of an eGFP reporter gene under the control of an IFN-stimulated response element (ISRE) containing MxA promoter. Particulars: 30 µM. The class given is functional. On the technique in general: Reporter assays use an easily measured gene product as a stand-in for the process of interest.

Experiment [9] has as its target T4, Tyrosyl-tRNA synthetase, putative (Trypanosoma cruzi (strain CL Brener)) (UniProt Q4DSP6).
T4 sequence (whole entry): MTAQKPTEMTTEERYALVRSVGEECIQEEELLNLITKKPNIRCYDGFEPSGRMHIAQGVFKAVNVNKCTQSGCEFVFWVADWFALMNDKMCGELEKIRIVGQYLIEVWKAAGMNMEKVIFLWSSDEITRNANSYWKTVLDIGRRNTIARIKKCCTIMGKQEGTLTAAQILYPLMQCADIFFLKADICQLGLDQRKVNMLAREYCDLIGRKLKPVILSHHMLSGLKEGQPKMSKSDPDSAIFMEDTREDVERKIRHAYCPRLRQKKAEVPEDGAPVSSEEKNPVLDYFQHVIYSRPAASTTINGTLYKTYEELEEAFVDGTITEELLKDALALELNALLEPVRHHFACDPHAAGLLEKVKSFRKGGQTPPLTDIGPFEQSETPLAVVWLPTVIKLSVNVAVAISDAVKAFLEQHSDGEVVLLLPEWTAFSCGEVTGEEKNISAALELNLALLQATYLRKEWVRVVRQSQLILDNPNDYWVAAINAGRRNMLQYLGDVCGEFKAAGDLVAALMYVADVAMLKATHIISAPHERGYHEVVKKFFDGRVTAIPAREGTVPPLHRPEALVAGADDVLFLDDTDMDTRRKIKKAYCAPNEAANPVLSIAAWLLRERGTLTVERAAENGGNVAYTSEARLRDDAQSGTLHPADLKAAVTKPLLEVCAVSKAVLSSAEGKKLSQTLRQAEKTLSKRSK
Description: Trypanosoma cruzi tyrosyl tRNA synthetase (TcYRS) _High Tyrosine SOP. Note: in the data most compounds retested in dose-response had high values. The class given is functional. Particulars: 30 µM.

Experiment [10] deals with T4, Tyrosyl-tRNA synthetase, putative (Trypanosoma cruzi (strain CL Brener)). Description: Trypanosoma cruzi tyrosyl tRNA synthetase (TcYRS) SOP. Format: functional. Particulars: 30 µM.
Experiment [11] concerns the target Chromo domain-containing protein 1 (Saccharomyces cerevisiae (strain ATCC 204508 / S288c) (Baker's yeast)) (UniProt P32657). Description: ScCHD-1 Enzyme Inhibition Assay. Note: in the data most compounds retested in dose-response had high values. Format: functional. Particulars: 30 µM.

Sequence of Chromo domain-containing protein 1 (Saccharomyces cerevisiae (strain ATCC 204508 / S288c) (Baker's yeast)) (P32657 whole entry, the tested form may be a part): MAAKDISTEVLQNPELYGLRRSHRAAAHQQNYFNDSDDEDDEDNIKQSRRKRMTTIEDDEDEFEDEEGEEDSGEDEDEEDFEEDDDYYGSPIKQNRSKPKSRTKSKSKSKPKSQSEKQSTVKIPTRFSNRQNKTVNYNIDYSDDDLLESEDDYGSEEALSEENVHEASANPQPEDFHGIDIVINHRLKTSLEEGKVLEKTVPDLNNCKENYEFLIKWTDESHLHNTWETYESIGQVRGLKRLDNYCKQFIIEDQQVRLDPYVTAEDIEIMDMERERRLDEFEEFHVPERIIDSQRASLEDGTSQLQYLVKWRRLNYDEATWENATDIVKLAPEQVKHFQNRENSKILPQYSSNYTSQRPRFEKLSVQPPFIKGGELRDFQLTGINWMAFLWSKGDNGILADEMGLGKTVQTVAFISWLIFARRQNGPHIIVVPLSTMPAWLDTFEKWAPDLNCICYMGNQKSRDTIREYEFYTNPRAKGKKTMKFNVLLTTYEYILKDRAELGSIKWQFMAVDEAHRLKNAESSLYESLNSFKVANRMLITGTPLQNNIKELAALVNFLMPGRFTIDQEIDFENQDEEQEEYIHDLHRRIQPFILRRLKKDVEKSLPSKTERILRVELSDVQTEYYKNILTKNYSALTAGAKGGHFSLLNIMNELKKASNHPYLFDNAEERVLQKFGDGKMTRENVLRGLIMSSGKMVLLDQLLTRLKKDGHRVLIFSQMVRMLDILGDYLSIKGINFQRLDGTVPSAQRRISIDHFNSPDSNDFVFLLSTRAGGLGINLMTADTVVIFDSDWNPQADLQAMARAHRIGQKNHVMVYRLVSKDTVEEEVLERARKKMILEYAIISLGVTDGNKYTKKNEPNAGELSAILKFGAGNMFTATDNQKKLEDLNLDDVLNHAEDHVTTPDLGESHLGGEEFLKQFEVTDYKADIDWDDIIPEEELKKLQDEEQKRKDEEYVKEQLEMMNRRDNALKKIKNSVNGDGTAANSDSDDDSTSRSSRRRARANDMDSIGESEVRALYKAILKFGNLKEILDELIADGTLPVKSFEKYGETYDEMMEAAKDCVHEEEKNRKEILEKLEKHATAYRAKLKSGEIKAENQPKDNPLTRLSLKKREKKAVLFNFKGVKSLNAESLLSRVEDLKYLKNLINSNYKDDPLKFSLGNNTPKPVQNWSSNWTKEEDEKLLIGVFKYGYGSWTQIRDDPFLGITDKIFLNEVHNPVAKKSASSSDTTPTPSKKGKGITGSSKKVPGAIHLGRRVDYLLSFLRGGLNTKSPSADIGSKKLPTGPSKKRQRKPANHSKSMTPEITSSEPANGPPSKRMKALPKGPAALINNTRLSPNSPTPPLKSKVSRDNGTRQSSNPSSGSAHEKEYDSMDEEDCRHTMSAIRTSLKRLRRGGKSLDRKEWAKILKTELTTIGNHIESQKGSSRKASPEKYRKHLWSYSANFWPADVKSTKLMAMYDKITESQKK

`O=C(CN1CCCC(Cn2cncn2)C1)NCc1ccco1` (stereo not drawn): the Percent Effect in [1] is -2.6%; in experiment [2] it was 0%; in [3], -4.08%; in experiment [4] it was -5%; in experiment [5], -8.12%; in [6], 8.27%. The Percent Effect in [7] is 7.87%; in [8] it was 6.12%; in experiment [9] it was 1.48%; in [10] it was -1.24%; in experiment [11], 4.31%.

For `Cc1noc(C)c1CCC(=O)N1CCN(CCn2cccn2)CC1`, the Percent Effect in experiment [1] is -5.39%; in experiment [2], 21.9%; in experiment [3] it was -6.91%; in experiment [4], 19.6%; in experiment [5], 7.64%; in experiment [6] it was 8.18%. For the same molecule, the Percent Effect in experiment [7] is 8.52%; in experiment [8] it was 3.96%; in [9], 3.23%; in experiment [10], 17.5%; in [11] it was -5.67%.

With `CC(NCc1ccc(Cl)o1)c1nnc2n1CCCC2` (stereo not drawn), the Percent Effect was -1.28% in [1]; 13.5% in experiment [2]; 2.81% in experiment [3]; 2.02% in [4]; 0.195% in experiment [5]; 11.2% in experiment [6]. In addition, the Percent Effect in experiment [7] was 15%; in [8], 24.2%; in experiment [9], 6.93%; in experiment [10], 18.3%; in [11], 1.09%.

Turning to `COCCN1CC[C@@H]2OC[C@H](C(=O)NCc3cccs3)C[C@@H]2C1`, the Percent Effect in experiment [1] was 0.484%; in experiment [2], 13.5%; in experiment [3] it was 0.443%; in experiment [4] it was -15.8%; in [5], -3.23%; in experiment [6] it was 1.59%. Further, the Percent Effect in [7] is 8.3%; in experiment [8], -0.0889%; in [9] it was -2.16%; in experiment [10] it was 5.13%; in experiment [11], -5%.

For the molecule `O=C(CCCc1ncc(-c2ccccc2)o1)N1CCN(CCO)CC1`, the Percent Effect in [1] was -2.7%; in experiment [2], 20.2%; in experiment [3] it was 6.12%; in experiment [4] it was -6.16%; in [5] it was -1.04%; in experiment [6], 3.04%. The Percent Effect in experiment [7] was 14.2%; in experiment [8], 6.15%; in [9] it was 4.43%; in experiment [10], 13.9%; in [11], -3.58%.

Turning to `CC(=O)N(Cc1ncc(C)o1)C1CCN(Cc2ccncc2Cl)C1` (stereo not drawn), the Percent Effect in [1] was -2.28%; in experiment [2], 15.6%; in experiment [3], -3.8%; in experiment [4] it was -0.636%; in [5], 3.62%; in experiment [6] it was 1.05%. The Percent Effect in experiment [7] was 11.2%; in experiment [8] it was -2.79%; in experiment [9], 11.4%; in [10], 30.6%; in experiment [11] it was -18.4%.

`O=C(NCc1cccc(F)c1)N1CCC2(CC(=O)N(c3ccsc3)C2)C1` (stereo not drawn): the Percent Effect in [1] was -3.47%; in experiment [2] it was 8.11%; in experiment [3] it was -0.642%; in experiment [4], -0.223%; in experiment [5] it was 1.95%; in experiment [6], 0.833%. Besides, the Percent Effect was 15.1% in experiment [7]; -5.74% in experiment [8]; 9.9% in experiment [9]; 15.8% in experiment [10]; -4.87% in experiment [11].

Turning to `O=C(CSc1ccc2c(c1)OCCO2)NS(=O)(=O)C1CCCCC1`, the Percent Effect was -2.58% in experiment [1]; -1.39% in [2]; 3.64% in [3]; -7.65% in experiment [4]; -6.71% in [5]; 3.09% in experiment [6]. Also, the Percent Effect is 11.4% in experiment [7]; 9.49% in experiment [8]; -1.05% in experiment [9]; -5.13% in [10]; -0.962% in experiment [11].
